From PubChem BioAssay AID651789 (National Center for Advancing Translational Sciences (NCATS), 2012)
Inconclusive results are not listed. Active and inactive are the calls of the source. Calls come from the whole dose curve; as a rule, active = well fitted inhibition curve with a large enough effect; inconclusive = small, poorly fitted or top-dose-only effect; inactive = no such curve, though single readings can be large or run the other way.

Test: Acumen qHTS Assay for Inhibitors of the mTORC1 Signaling Pathway in WT MEF Cells: Hit Validation; note: nearly all actives have a fitted effect of over 60% in size;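 for activity change, negative = inhibition: phospho-rpS6 Ser235/236 immunofluorescence normalised to propidium iodide cell stain; percent of cells above a cutoff set by 7.5 nM rapamycin treated wells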
Conditions: Acumen imaging; series mostly up to 37.3 µM; activity change, negative = inhibition: at the top concentration
Summary of the method: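 Read-out is immunofluorescent phospho-rpS6 (Ser235/236) normalised to PI-stained cell number, reported as % active cells using a 7.5 nM rapamycin threshold. Cells: WT or Tsc2-/-, p53-/- MEFs, compound-exposed 24 h at 37C; PI count also tracks viability.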
Potency is the fitted concentration of half-maximal effect.

SMILES | activity change, negative = inhibition | Potency
COC(=O)c1ccccc1NC(=O)Cn1c(=O)n(-c2ccc(C)cc2)c(=O)c2ccccc21 | -17.9% (inactive) | 
CCc1ccc2ncc(S(=O)(=O)c3ccc(Cl)cc3)c(N3CCN(CC)CC3)c2c1 | 6.8% (inactive) | 
CCc1ccc(-n2c(=O)c3c4c(sc3n(CC(=O)c3ccc(F)cc3)c2=O)CCC4)cc1 |  | 18.5 µM (active)
Cc1cc(C)c(NC(=O)c2sc3nc(C)cc(C)c3c2NC(=O)c2ccccc2)c(C)c1 | 67.9% (inactive) | 
CCOC(=O)C(Cc1c[nH]c2ccccc12)NC(=O)COc1ccc(Cl)cc1 (stereo not given) | 0.217% (inactive) | 
CCOc1ccc(-n2c(C)nc3c(cnn3-c3ccc(C)cc3)c2=O)cc1 | -28.3% (inactive) | 
COc1ccc(C)cc1NC(=O)CCNS(=O)(=O)c1cccc2nonc12 | 28.1% (inactive) | 
COc1ccc(CCCc2nnc(SCC(=O)Nc3ccc(OC)cc3)o2)cc1 | 9.53% (inactive) | 
CCOc1ccc(N(Cc2ccccc2)C(=O)c2nc(S(C)(=O)=O)ncc2Cl)cc1 |  | 2.07 µM (active)
CCN(CC)CCNC(=O)c1ccc(Cn2c(=O)c3cccn3c3cccnc32)cc1 | -9.16% (inactive) | 
CCCCN(C)C(=O)CSc1c2c(nc3ccc(Cl)cc13)CCCC2 | 6.86% (inactive) | 
Cc1nc2ccc(S(=O)(=O)CCC(=O)Nc3ccc(Cl)cc3)cc2s1 | -9.92% (inactive) | 
CCc1ccc(OCC(=O)N(Cc2ccc(C)cc2)Cc2ccco2)cc1 | 24% (inactive) | 
COc1ccc(C)cc1NC(=O)CSc1ccc(-c2ccccn2)nn1 | 4.03% (inactive) | 
Cc1ccc(C)c(NC(=O)Nc2cc3c(cc2N2CCCCC2)n(C)c(=O)n3C)c1 | -3.45% (inactive) | 
Cc1cccc(NC(=O)c2c(N)sc3c2CCC(C)C3)c1 (stereo not given) | -17.2% (inactive) | 
CCCOc1cccc(C2c3c(-c4ccccc4O)n[nH]c3C(=O)N2Cc2ccco2)c1 (stereo not given) | -6.4% (inactive) | 
COc1ccc(S(=O)(=O)NCCc2sc3nc(-c4ccc(C)cc4)nn3c2C)cc1F | -14% (inactive) | 
Cc1ccc(C)c(S(=O)(=O)NCC(c2ccco2)S(=O)(=O)c2ccc(F)cc2)c1 (stereo not given) | 1.81% (inactive) | 
CCN(Cc1nc(-c2ccc(OC)cc2)oc1C)S(=O)(=O)c1ccc(Cl)cc1 | -18.4% (inactive) | 
COc1cc(C2CC(=O)Nc3cc4c(cc32)OCCO4)cc(Br)c1OC (stereo not given) |  | 0.0521 µM (active)
COc1cc(OC)c(NS(=O)(=O)c2ccc3c(c2)CCCN3C(C)=O)cc1Cl | 1.71% (inactive) | 
CCN(c1ccccc1)S(=O)(=O)c1ccc(NC(=O)c2nc(S(C)(=O)=O)ncc2Cl)cc1 |  | 1.04 µM (active)
CCc1ccc(NC(=O)C2CCCN(S(=O)(=O)c3cccc4cccnc34)C2)cc1 (stereo not given) | -27% (inactive) | 
COc1ccc(Oc2nc3c(C)cccn3c(=O)c2/C=C(\C#N)c2nc3ccccc3[nH]2)cc1 | 4.58% (inactive) | 
